For 15 targets, log2 fold change results are on record in the supplement of paper PMC10849652.

Targets with a hit are over-represented here; the source holds about 7,900 in all. About 0.6% of all pairs of compound and target were hits. A number with no mark means an inactive call.

What all share (test): log2 fold change, soluble protein after heating vs DMSO (PISA); higher = thermal stabilisation; K562 cells, 10 uM, 30 min; active = over 0.2 and 3.5 SD of the protein, either way, in both replicates (recomputed)
Compound in one test: CN1CCN(CCOc2cc(OC3CCOCC3)c3c(Nc4c(Cl)ccc5c4OCO5)ncnc3c2)CC1 [saracatinib]
The procedure, abridged:
(§1)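 K562 cells at 2×10^6 cells/mL were given 10 μM compound for 30 min. Aliquots then went through 3 min of heating across 48°C-58°C, were pooled, and were extracted in PBS with 0.5% NP-40 at 4°C, and the supernatant after 21,000xg for 90 min was quantified by TMTpro 16plex LC-MS/MS with channel sums equalised. Thermal stability relative to control samples, from duplicates, is given as log2 fold change.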

Compound in a further test: CN1CCN(c2nc(C3=C(c4c[nH]c5ccccc45)C(=O)NC3=O)c3ccccc3n2)CC1 [sotrastaurin]
The procedure, abridged:
as §1

Compound in a further test: CN1CC[C@H](c2c(O)cc(O)c3c(=O)cc(-c4ccccc4Cl)oc23)[C@H](O)C1 [alvocidib]
The procedure, abridged:
as §1

Compound in another test: CN1CCc2c(c3ccccc3n2Cc2ccc(C(=O)NO)cc2)C1 [Tubastatin A]
The procedure, abridged:
as §1

Compound in test [1]: CNC(=O)C1=CC=CC=C1NC2=NC(=NC=C2Cl)NC3=C(C=C(C=C3)N4CCOCC4)OC
The procedure, abridged:
as §1

Compound in another test: CNC(=O)c1ccc(Nc2ncc(C(F)(F)F)c(NCc3nccnc3N(C)S(C)(=O)=O)n2)cc1 [defactinib]
In a few lines:
as §1

Compound in a further test: CNCc1ccc(-c2[nH]c3cc(F)cc4c3c2CCNC4=O)cc1 [rucaparib]
In a few lines: as §1

Compound in test [2]: CNc1nc(-c2ccc3c(N)n[nH]c3c2)cc(N2C[C@@H](C(=O)NC3CCCCC3)CC[C@H]2C)n1
The procedure, abridged:
as §1

Compound in a further test: COC(=O)N[C@@H](C)CNc1nccc(-c2cn(C(C)C)nc2-c2cc(Cl)cc(NS(C)(=O)=O)c2F)n1 [encorafenib]
In a few lines: as §1

Compound in test [3]: COC(=O)[C@H](CCSC)NC(=O)C1=C(C=C(C=C1)NC[C@H](CS)N)C2=CC=CC=C2
The procedure, abridged: as §1

Chain of UniProt Q9NRP0 (Q9NRP0 whole entry, looked up): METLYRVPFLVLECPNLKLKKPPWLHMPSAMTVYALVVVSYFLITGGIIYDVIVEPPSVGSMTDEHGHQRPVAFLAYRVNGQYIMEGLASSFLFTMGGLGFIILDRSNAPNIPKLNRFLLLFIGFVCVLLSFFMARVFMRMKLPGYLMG
Chain of UniProt Q9BW27 (Q9BW27 whole entry, looked up): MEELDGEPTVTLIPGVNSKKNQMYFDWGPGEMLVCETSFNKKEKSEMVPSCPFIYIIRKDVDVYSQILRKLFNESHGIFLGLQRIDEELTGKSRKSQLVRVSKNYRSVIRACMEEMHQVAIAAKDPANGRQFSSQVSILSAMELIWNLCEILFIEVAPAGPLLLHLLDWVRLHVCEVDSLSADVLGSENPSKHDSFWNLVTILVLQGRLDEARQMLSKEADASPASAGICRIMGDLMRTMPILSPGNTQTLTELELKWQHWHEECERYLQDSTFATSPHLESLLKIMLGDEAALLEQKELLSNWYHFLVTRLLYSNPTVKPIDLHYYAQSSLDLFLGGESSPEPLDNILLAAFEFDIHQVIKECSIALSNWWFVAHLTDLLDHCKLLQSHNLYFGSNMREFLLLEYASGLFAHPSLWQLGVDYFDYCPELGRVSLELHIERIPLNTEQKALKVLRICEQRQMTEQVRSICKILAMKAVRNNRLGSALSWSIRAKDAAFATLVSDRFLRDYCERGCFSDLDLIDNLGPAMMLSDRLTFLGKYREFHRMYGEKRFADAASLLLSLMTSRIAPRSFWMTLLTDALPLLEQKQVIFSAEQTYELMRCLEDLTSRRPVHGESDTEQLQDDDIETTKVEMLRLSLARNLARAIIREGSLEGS
Chain of UniProt P49116 (P49116 whole entry, looked up): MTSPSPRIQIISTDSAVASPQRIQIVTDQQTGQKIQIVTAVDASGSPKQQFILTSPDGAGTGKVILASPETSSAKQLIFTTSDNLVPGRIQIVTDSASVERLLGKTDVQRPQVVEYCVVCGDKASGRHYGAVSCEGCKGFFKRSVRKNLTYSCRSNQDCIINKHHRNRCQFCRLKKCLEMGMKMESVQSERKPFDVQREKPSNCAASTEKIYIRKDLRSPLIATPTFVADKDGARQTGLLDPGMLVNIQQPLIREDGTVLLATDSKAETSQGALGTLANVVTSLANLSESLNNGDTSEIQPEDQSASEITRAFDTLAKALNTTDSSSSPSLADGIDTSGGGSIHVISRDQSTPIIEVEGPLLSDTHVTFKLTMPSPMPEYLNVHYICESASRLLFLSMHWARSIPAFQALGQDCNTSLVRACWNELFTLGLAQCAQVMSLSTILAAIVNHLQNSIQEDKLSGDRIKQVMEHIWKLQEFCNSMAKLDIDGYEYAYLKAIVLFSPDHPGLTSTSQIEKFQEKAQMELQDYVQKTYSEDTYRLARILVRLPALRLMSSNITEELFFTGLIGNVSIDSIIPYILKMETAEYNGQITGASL
Chain of UniProt Q8N4C8 (Q8N4C8 whole entry, looked up): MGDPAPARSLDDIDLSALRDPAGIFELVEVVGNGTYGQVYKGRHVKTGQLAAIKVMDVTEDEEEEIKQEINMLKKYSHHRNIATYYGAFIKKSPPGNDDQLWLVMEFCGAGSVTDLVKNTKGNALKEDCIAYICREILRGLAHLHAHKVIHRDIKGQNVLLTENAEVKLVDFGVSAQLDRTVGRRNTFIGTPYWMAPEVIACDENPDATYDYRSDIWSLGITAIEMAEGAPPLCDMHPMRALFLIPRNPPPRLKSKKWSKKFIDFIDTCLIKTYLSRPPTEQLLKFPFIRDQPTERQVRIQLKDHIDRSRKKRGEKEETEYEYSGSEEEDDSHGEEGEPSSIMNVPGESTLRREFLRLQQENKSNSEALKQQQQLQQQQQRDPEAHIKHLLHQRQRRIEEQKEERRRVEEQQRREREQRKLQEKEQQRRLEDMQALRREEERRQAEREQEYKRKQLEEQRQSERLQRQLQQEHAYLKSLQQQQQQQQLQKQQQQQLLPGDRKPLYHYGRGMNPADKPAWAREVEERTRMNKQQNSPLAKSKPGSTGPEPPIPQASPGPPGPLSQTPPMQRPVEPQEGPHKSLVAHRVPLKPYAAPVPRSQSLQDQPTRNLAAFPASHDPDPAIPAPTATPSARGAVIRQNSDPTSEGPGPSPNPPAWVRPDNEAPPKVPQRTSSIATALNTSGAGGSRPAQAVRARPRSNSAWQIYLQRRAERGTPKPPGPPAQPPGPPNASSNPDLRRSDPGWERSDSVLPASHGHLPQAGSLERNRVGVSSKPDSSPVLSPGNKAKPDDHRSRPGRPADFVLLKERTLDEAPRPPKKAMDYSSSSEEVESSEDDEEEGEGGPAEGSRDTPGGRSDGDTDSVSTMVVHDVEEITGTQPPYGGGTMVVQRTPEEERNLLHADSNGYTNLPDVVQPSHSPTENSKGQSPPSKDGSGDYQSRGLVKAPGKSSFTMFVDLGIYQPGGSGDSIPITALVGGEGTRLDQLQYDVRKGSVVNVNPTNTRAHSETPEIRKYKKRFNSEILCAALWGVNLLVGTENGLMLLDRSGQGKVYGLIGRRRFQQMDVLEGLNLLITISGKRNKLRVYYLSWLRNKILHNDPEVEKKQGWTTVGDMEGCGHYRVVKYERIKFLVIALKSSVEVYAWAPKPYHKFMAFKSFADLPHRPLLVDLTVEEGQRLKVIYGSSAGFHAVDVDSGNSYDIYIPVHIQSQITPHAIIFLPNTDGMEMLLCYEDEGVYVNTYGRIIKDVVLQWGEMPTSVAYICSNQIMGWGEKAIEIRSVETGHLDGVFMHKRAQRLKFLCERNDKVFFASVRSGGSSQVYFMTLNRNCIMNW
Chain of UniProt Q15014 (Q15014 whole entry, looked up): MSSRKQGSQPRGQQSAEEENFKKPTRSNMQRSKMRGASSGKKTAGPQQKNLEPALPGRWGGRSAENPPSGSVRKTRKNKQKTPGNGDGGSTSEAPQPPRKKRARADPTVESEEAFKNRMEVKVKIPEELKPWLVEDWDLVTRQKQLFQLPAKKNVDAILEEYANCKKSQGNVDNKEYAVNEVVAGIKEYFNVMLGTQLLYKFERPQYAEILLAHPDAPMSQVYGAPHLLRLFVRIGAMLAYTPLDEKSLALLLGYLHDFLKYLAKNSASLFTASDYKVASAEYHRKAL
Chain of UniProt P49757 (P49757 whole entry, looked up): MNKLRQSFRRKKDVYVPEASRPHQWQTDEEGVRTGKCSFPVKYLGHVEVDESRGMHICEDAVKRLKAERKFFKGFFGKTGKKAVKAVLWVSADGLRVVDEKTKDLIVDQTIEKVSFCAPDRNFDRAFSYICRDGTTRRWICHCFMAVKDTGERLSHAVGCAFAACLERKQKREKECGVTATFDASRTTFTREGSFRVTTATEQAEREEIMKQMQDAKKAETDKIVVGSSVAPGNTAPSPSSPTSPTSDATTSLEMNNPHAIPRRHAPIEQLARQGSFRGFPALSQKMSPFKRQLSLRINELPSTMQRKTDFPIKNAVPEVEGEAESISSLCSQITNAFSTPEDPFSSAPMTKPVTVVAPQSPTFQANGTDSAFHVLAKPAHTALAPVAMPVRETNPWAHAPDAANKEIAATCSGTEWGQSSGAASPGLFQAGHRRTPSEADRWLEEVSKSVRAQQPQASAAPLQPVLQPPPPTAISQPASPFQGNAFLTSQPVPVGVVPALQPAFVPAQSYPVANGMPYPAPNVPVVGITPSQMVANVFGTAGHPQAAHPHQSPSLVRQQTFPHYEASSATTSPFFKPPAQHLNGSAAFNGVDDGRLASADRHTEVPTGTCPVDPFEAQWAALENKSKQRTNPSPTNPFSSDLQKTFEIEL
Chain of UniProt Q15003 (Q15003 whole entry, looked up): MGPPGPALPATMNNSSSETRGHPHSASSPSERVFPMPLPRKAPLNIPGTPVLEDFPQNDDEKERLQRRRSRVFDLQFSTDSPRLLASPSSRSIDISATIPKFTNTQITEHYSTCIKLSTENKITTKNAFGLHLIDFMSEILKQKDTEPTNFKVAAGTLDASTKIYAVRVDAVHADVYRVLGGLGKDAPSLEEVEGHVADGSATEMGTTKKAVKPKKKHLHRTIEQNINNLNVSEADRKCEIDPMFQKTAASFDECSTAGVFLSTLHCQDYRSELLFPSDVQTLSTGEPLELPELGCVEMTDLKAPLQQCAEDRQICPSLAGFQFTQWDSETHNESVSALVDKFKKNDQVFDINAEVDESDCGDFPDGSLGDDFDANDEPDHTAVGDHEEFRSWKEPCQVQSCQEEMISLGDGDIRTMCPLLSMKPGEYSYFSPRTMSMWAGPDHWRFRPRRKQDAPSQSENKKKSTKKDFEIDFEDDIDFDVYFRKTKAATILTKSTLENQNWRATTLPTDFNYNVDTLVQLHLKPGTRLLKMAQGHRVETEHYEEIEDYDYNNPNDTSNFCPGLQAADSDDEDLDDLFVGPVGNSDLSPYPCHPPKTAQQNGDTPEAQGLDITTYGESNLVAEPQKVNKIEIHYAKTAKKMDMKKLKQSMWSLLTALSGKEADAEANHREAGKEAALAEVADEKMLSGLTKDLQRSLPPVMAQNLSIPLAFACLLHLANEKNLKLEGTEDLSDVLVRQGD
Chain of UniProt Q9BWT6 (Q9BWT6 whole entry, looked up): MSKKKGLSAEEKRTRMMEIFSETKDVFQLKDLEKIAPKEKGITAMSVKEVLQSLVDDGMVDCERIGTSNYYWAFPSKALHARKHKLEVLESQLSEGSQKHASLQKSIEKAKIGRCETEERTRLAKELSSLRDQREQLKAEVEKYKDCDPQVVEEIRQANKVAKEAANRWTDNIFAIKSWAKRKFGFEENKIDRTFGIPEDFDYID
Chain of UniProt Q9BS92 (Q9BS92 whole entry, looked up): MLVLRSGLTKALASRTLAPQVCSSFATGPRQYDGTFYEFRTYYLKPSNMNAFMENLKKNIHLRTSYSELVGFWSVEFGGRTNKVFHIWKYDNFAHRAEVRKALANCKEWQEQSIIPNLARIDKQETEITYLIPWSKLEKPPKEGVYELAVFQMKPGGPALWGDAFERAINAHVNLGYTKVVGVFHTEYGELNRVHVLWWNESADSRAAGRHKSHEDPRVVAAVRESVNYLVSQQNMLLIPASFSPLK

Regarding NUMB (UniProt P49757), the log2 fold change in the test with saracatinib is 0.033; with sotrastaurin it was -0.266 (active); in the test with alvocidib, -0.095; in the test with Tubastatin A, -0.014; in test [1], -0.027; with defactinib it was -0.044. Moreover, the log2 fold change with rucaparib is 0.01; in test [2], 0.065; with encorafenib it was 0.081; in [3], 0.
Regarding NR2C2 isoform 2 (UniProt P49116), the log2 fold change is 0.052 with saracatinib; -0.041 in the test with sotrastaurin; 0.077 with alvocidib; -0.013 with Tubastatin A; 0.005 in test [1]; 0.001 with defactinib. Moreover, the log2 fold change with rucaparib was 0.071; in test [2] it was -0.044; with encorafenib, 0.053; in test [3] it was 0.028.
Consider MORF4L2 (UniProt Q15014), for which the log2 fold change with saracatinib was -0.002; in the test with sotrastaurin it was -0.01; with alvocidib, 0.022; with Tubastatin A, 0.136; in [1] it was -0.003; in the test with defactinib, 0.011. The log2 fold change with rucaparib was 0.056; in [2], -0.1; with encorafenib it was 0.04; in test [3], 0.066.
In the case of MRPS12 (UniProt O15235), the log2 fold change in the test with saracatinib was -0.19; with sotrastaurin, -0.068; with alvocidib, -0.001; in the test with Tubastatin A, -0.02; in [1] it was -0.017; with defactinib it was 0.119. The log2 fold change is 0.299 in the test with rucaparib, 0.233 in test [2], 0.105 with encorafenib and 0.048 in test [3].
With MRPL46 (UniProt Q9H2W6), the log2 fold change with saracatinib is -0.071; in the test with sotrastaurin, -0.073; in the test with alvocidib, 0.016; with Tubastatin A, 0.037; in test [1], 0.29 (active); with defactinib, 0.043. For the same target, the log2 fold change with rucaparib is 0.058; in [2], 0.115; with encorafenib it was 0.045; in test [3] it was -0.026.
With NDUFB10 (UniProt O96000), the log2 fold change is -0.027 in the test with saracatinib; 0.008 with sotrastaurin; -0.013 with alvocidib; -0.022 with Tubastatin A; -0.012 in test [1]; -0.016 with defactinib. Further, the log2 fold change was 0.012 with rucaparib, -0.004 in test [2], -0.005 in the test with encorafenib and -0.029 in test [3].
Turning to NFATC2 (UniProt Q13469), the log2 fold change with saracatinib was -0.128; with sotrastaurin it was -0.166; with alvocidib it was -0.199; with Tubastatin A it was 0.118; in test [1] it was 0.007; with defactinib it was -0.14. Besides, the log2 fold change in the test with rucaparib was -0.047; in [2], -0.382 (active); in the test with encorafenib it was 0.101; in test [3], 0.071.
NCAPH (UniProt Q15003): the log2 fold change with saracatinib is 0.001; with sotrastaurin it was -0.15; in the test with alvocidib, -0.016; with Tubastatin A, 0.04; in [1], 0.024; in the test with defactinib, -0.119. Also, the log2 fold change with rucaparib was 0.074; in test [2], 0.009; with encorafenib, 0.057; in test [3], -0.039.
As for NIPSNAP3B (UniProt Q9BS92), the log2 fold change with saracatinib is 0.122; with sotrastaurin, 0.066; in the test with alvocidib it was -0.029; with Tubastatin A it was 0.01; in [1], 0.112; with defactinib, -0.026. The log2 fold change with rucaparib is 0.31 (active); in [2], -0.088; with encorafenib, -0.289; in test [3] it was 0.008.
Take MRPS22 (UniProt P82650): the log2 fold change in the test with saracatinib is -0.098; in the test with sotrastaurin, -0.122; with alvocidib, -0.051; with Tubastatin A, -0.006; in [1], -0.038; with defactinib, 0.058. Moreover, the log2 fold change was 0.143 in the test with rucaparib, 0.169 in [2], 0.064 with encorafenib and -0.051 in test [3].
With NUP85 (UniProt Q9BW27), the log2 fold change with saracatinib is 0.027; in the test with sotrastaurin, -0.026; in the test with alvocidib, -0.023; with Tubastatin A, -0.001; in test [1], -0.021; with defactinib, -0.097. Further, the log2 fold change was -0.047 with rucaparib, -0.034 in [2], 0.025 with encorafenib and 0.003 in test [3].
In the case of NT5DC1 (UniProt Q5TFE4), the log2 fold change was -0.012 with saracatinib; 0.026 in the test with sotrastaurin; -0.049 with alvocidib; 0 in the test with Tubastatin A; 0.115 in [1]; -0.004 in the test with defactinib. Further, the log2 fold change in the test with rucaparib is -0.057; in [2] it was -0.058; with encorafenib, -0.029; in test [3], 0.037.
Turning to MINK1 (UniProt Q8N4C8), the log2 fold change is -0.052 with saracatinib; -0.009 in the test with sotrastaurin; -0.027 with alvocidib; -0.015 with Tubastatin A; -0.007 in [1]; -0.069 in the test with defactinib. For the same target, the log2 fold change with rucaparib was -0.033; in [2] it was -0.029; with encorafenib, 0.044; in [3] it was 0.012.
On to OSTC (UniProt Q9NRP0), for which the log2 fold change with saracatinib was 0.111; with sotrastaurin, -0.05; with alvocidib, -0.048; in the test with Tubastatin A it was -0.174; in [1] it was 0.03; in the test with defactinib, -0.053. Further, the log2 fold change with rucaparib was -0.036; in test [2], -0.004; with encorafenib it was 0.047; in test [3] it was -0.046.
On to MND1 (UniProt Q9BWT6), for which the log2 fold change with saracatinib was 0.006; with sotrastaurin, 0.036; with alvocidib it was 0.011; with Tubastatin A, -0.006; in [1], -0.029; with defactinib, -0.021. Besides, the log2 fold change in the test with rucaparib is 0.05; in test [2], -0.059; in the test with encorafenib it was -0.15; in [3], 0.023.
